Source: PubChem BioAssay (several laboratories)
ABCB6 inh MLPCN = ABCB6 transporter inhibitors, primary screen, K562-ABCB6 cells, flow cytometry, MLPCN library | 0.19% of 360,000 active | fluorescence ratio to DMSO, % at 10 µM | K562-ABCB6 porphyrin accumulation, 1 h; active compounds read low;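 active = fluorescence ratio to DMSO below 75%, the collection mean minus 3 SD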;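 note: signal is porphyrin accumulated inside mitochondria; 100% equals median channel fluorescence of DMSO control wells; lower ratio means ABCB6 inhibition with less porphyrin fluorescence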
Target sequence (Q9NP58 whole entry, looked up): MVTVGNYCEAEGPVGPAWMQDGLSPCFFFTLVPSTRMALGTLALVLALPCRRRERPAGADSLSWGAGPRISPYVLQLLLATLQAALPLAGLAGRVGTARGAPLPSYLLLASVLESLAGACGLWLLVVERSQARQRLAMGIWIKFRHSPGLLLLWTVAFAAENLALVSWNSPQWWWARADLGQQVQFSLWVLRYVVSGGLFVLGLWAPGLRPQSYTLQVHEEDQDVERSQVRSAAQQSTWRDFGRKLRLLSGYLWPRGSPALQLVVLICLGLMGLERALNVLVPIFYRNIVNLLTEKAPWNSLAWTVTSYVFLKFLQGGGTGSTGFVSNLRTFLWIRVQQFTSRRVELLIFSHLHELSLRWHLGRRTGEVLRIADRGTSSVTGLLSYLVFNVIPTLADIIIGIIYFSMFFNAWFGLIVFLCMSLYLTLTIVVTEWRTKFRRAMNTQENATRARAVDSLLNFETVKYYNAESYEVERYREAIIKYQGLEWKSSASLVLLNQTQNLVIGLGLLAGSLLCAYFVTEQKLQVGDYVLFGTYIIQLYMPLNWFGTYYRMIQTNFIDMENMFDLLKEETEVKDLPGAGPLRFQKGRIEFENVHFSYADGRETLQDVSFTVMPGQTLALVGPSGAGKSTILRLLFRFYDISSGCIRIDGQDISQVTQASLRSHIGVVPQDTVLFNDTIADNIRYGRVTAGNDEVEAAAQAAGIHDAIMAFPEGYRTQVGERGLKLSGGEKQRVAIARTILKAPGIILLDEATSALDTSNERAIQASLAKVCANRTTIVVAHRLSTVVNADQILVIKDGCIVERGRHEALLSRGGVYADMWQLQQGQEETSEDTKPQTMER
iPSC survival up = enhancers of single-cell hiPSC survival, primary screen, ATPlite luminescence | 100% = ROCK inhibitor wells, 0% = DMSO | survival enhancement, % at 20 µM | 0.044% of 360,000 active | AID 602274, 2012; in the data active = survival enhancement above about 18%;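 note: cells exposed to compounds for 16 hours before the ATP read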
Myeloid diff MLP = induction of myeloid progenitor differentiation, primary screen, cell-based, flow cytometry, MLPCN library | ER-HoxA9 myeloid progenitors, lysozyme-GFP differentiation | calls only at 10 µM | 1% of 360,000 active;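 active = normalized GFP-positive differentiation at or above the plate's own cutoff, the solvent-only control mean plus 3 SD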;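 note: cells exposed to compound for four days before flow analysis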
MIN6 prolif = inducers of MIN6 beta-cell proliferation, primary screen, ATP luminescence, uHTS. MIN6 cells proliferation, ATPlite luminescence, 48 h; cells starved in 0.2% serum; 100% = growth in 10% serum. proliferation, % at 10 µM. 0.29% of 330,000 active. AID 2380, 2010;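 active = compounds whose signal lies at least 3.5 SD above the mean of all wells on their plate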;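 note: 0% = DMSO-treated cells in low-serum medium and 100% = 10% serum control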
H9c2 protect = cardioprotection against H2O2-induced cell death, primary screen, uHTS, H9c2 cells, ATPLite luminescence; H9c2 cardiomyocytes, H2O2 injury protection, 2 h; 0.63% of 360,000 active; protection from H2O2 cell death, % at 20 µM; AID 588492, 2011;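 active = compounds giving at least 50% protection of heart cells from peroxide-induced death in the single-dose screen, raw or plate-pattern-corrected value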;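 note: 0% = DMSO wells with peroxide and 100% = DMSO wells without peroxide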
Myeloid diff = inducers of myeloid progenitor differentiation, confirmation, cell-based, GFP/Mac1 flow cytometry, cherry pick 01; calls only; ER-HoxA9 myeloid progenitors, GFP/Mac1 double-positive flow; 2% of 2,300 active; shares compounds with Myeloid diff MLP;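 active = share of green or green-and-red cells above 9 and 9% in run 1 or 4 and 3% in run 2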
GFP autofluor = counter-screen for myeloid differentiation promoters: compound fluorescence. shares compounds with Myeloid diff MLP. ER-HoxA9 myeloid progenitors, no estrogen, GFP autofluorescence flow cytometry; vehicle wells 0%, positive control 100%. fluorescence response, % (no concentration beside the values). 7.4% of 2,300 active. AID 651707;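 active = over 5% cells positive for green fluorescent reporter, or over 2% positive for both it and APC stain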;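 note: range taken on the double positive population between DMSO and positive control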
* marks the source's active call; other numbers are inactive results; i = inactive; . = no result shown; + = active, no number. Rows were chosen to be rich in hits. Some 2.2% of all compounds tested hit in one or more screens of this group.

SMILES | ABCB6 inh MLPCN | iPSC survival up | Myeloid diff MLP | MIN6 prolif | H9c2 protect | Myeloid diff | GFP autofluor
O=C(Cc1ccccc1)NN1CCCCC1 | 91 | -1 | i | -2 | 4 | . | .
Cc1ccc(-n2ncc(-c3nnc(SCC(=O)NC4CCCC4)o3)c2N)cc1C | 92 | -2 | i | 0 | -21 | i | 0
O=C(NCc1cccs1)c1ccc(CS(=O)(=O)c2ccc(Cl)cc2)o1 | 101 | -2 | + | -1 | 3 | i | 0
CCOc1ccc(N2CC(C(=O)N3CCCC3)CC2=O)cc1 (configuration not stated) | 95 | 0 | i | 0 | 0 | . | .
COC(=O)[C@@]12CCCCN1[C@H](c1ccc(-c3ccccc3)cc1)[C@@H]1C(=O)N(C)C(=O)[C@@H]12 | 87 | 0 | i | -9 | -1 | . | .
Cc1nc(C(=O)Nc2cccc(Cl)c2)nn1-c1cc(OC(C)C)c(Cl)cc1Cl | 103 | 0 | + | -5 | -5 | i | 0
Cc1cccc(-n2ccnc2CN2CCN(C(C)C)C(CCO)C2)c1 (configuration not stated) | 101 | -1 | i | 1 | 5 | . | .
COCCNC(=O)C(c1cccs1)N(Cc1ccccc1)C(=O)Cn1nnc2ccccc21 (configuration not stated) | 100 | 4 | i | 1 | 7 | . | .
CSCCC(NC(=O)C1CCC(C)CC1)C(=O)NCCN1CCOCC1 (configuration not stated) | 101 | -3 | i | -3 | 2 | . | .
Cc1ccc(S(=O)(=O)Nc2cccc(C(=O)NCc3cccnc3)c2)cc1F | 106 | 1 | i | -2 | -7 | i | 0
CCCCNc1c(-c2cc3ccccc3o2)nc2nc(C)cc(C)n12 | 660 | 0 | + | . | . | i | 1
CCOC(=O)C1=C(O)/C(=C/c2cc(OC)c(O)c(OC)c2)SC1=Nc1ccc(OC)cc1 | 120 | 3 | i | . | 34 | i | 23*
O=C(Nc1ccccc1)/C(=C/c1cccc(Br)c1)NC(=O)c1ccco1 | 171 | 1 | + | -1 | -16 | i | 0
CC(=O)Nc1cccc(-c2ccnc3c2CC(C(=O)Nc2cccc(OC(F)(F)F)c2)O3)c1 (configuration not stated) | 100 | 0 | i | . | 5 | . | .
Cc1cc(NC(=O)C(C)Sc2nnc(NCc3ccco3)s2)no1 (configuration not stated) | 104 | 4 | + | 0 | 2 | i | 0
O=C(O)c1nn(CC(=O)N2CCCCCC2)c(=O)c2ccccc12 | 96 | -1 | i | -1 | 49 | . | .
COc1ccc(C)cc1NC(=O)n1ncc2cc(Cl)ccc21 | 107 | 0 | + | -4 | -8 | + | 0
Cn1c(C(=O)N2CCCC(C(=O)NCc3cccs3)C2)cc2sccc21 (configuration not stated) | 105 | -2 | + | 2 | 3 | i | 0
Cc1nn2c(-n3ccnc3C)c3c(nc2c1-c1ccccc1)CCC3 | 99 | 1 | i | -2 | 0 | . | .
CC(O)C(=O)N/N=C/c1ccccc1C(=O)O (configuration not stated) | 97 | 2 | i | -1 | 8 | i | 0
O=C(COc1coc(CN2CCCc3ccccc32)cc1=O)Nc1ccc([N+](=O)[O-])cc1 | 693 | 1 | + | -2 | 6 | i | 0
COCc1cc(C)nc2sc(C(=O)N3CCCCC3)c(N)c12 | 101 | -2 | i | 0 | 4 | i | 0
O=C(C1CCCN(S(=O)(=O)c2cc(Cl)ccc2Cl)C1)N1CCCCCC1 (configuration not stated) | 93 | 3 | i | 0 | -3 | . | .
COc1ccc(-c2cc(C(=O)N3CCCCCC3)c3ccccc3n2)c(OC)c1 | 101 | 1 | + | -3 | -2 | i | 0
Cc1nc(NC(=O)c2ccc(Br)s2)sc1C(=O)N(C)C | 103 | -4 | i | -3 | -10 | i | 0
